# Measured values published in the supplement of paper PMC7156485.
# ± gives the standard deviation of the averaged measurements.
# System: HCC1569
# Assay: cell number relative to DMSO (% of DMSO); higher = more cells (less growth inhibition / toxicity)
# Settings: concentration: 10 µM; 24 h
# Procedure, shortened: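 H1.0 nuclear intensity or cell number is expressed as percent of the plate control, with the median of replicates taken. HCC1569 and TDF cells were treated with compounds at 10 µM for 24 h at 37 °C, in triplicate, then fixed and immunostained for H1.0 with DAPI as a nuclear stain. HCC1569 values were smoothed to correct for positional effects.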
# 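Note: TDF denotes transformed human dermal fibroblasts of mesenchymal origin.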
row,SMILES,cell number
1,CC(OC(=O)c1ccc(F)cc1F)C(=O)N(C)C1CCS(=O)(=O)C1 (stereo not given) [Cdk2/9 Inhibitor],48.9
2,CCCCCCCCC=CCCCCCCCC(=O)OCC(O)COP(=O)(O)O (stereo not given) [Lysophosphatidic acid],101
3,CC(N)=O [Acetamide],113
4,COC1CC2CCC(C)C(O)(O2)C(=O)C(=O)N2CCCCC2C(=O)OC(C(C)CC2CCC(O)C(OC)C2)CC(=O)C(C)C=C(C)C(O)C(OC)C(=O)C(C)CC(C)C=CC=CC=C1C (stereo not given) [Rapamycin],96.2 ± 5.5
5,CC(C)(C)NCC(O)c1ccc(O)c(CO)c1 (stereo not given) [Salbutamol],99.7
6,O[C@@H]1[C@@H](O)[C@H](OC/C=C/c2ccccc2)O[C@H](CO[C@@H]2OC[C@H](O)[C@H](O)[C@H]2O)[C@H]1O,97
7,Clc1ccc(Nc2nnc(Cc3ccncc3)c3ccccc23)cc1 [Vatalanib],103
8,CC(=O)O.O=C(O)c1ccc2c3c1cccc3c(=O)n1c3ccccc3nc21,99.7
9,NC(=O)Nc1sc(-c2ccc(F)cc2)cc1C(N)=O,75.6
10,C=C1CCC(O)CC1=CC=C1CCCC2(C)C1CCC2C(C)CCCC(C)(C)O (stereo not given) [Calcifediol],97.4
11,CCC(=C(CC)c1ccc(O)cc1)c1ccc(O)cc1 [Diethylstilbestrol],99.3
12,NC(=O)C(=O)[O-].[Na+] [Sodium Oxamate],102
13,COc1ccc2c(c1)c(CC(=O)O)c(C)n2Cc1ccc(F)cc1 [1-(4-Fluorobenzyl)-5-methoxy-2-methylindole-3-acetic acid],101
14,COc1ccc2cc(CCC(C)=O)ccc2c1 [Nabumetone],107
15,CC1=NC(=NNc2ccc(S(=O)(=O)[O-])cc2S(=O)(=O)[O-])C(COP(=O)([O-])[O-])=C(C=O)C1=O.[Na+].[Na+].[Na+].[Na+],102
16,Cc1cncc2cccc(S(=O)(=O)N3CCCN(C(=O)CN)CC3C)c12.Cl.Cl.O (stereo not given) [Rho Kinase Inhibitor IV],78.3
17,CN(C)c1ccc(O)c2c1CC1CC3C(N(C)C)C(=O)C(C(N)=O)=C(O)C3(O)C(=O)C1=C2O.Cl (stereo not given) [Minocycline hydrochloride],99
18,C=C1C(=CC=C2CCCC3(C)C2CCC3C(C)CCCC(C)(C)O)CC(O)CC1O (stereo not given) [Calcitriol],102

row,SMILES,cell number
1,COc1ccc2c(c1)CCC1C2CCC2(C)C(NCCCCCCN3C(=O)C=CC3=O)CCC12 (stereo not given),103
2,COc1c(O)cc(O)c2c(=O)cc(-c3ccccc3)oc12 [Wogonin],100
3,CC(C)CC(NC(=O)C(O)C(N)Cc1ccccc1)C(=O)O.Cl (stereo not given) [Epibestatin hydrochloride],105
4,NC(N)=S [Thiourea],100
5,C=C1C(=O)OC2C1CCC(=C)C1CCC(=C)C12 (stereo not given) [Dehydrocostus lactone],83.9
6,CC(C)C(NC(=O)OCc1ccccc1)C(=O)NC(C=O)Cc1ccccc1 (stereo not given),99.5
7,CNC(=C[N+](=O)[O-])NCCSCc1ccc(CN(C)C)o1.Cl [Ranitidine.HCl],110
8,CCN(CC)CCNC(=O)c1ccc(N)cc1.Cl [Procainamide hydrochloride],98.7
9,Cc1ccc(F)cc1C(=O)Nc1ccc(C(=O)N2Cc3cccn3Cc3ccccc32)c(Cl)c1,91.6
10,CC(C(=O)O)c1ccc2c(c1)Cc1cccnc1O2 (stereo not given) [Pranoprofen],98.6
11,CN1CCCCC1CCN1c2ccccc2Sc2ccc(S(C)=O)cc21.O=S(=O)(O)c1ccccc1 (stereo not given) [Mesoridazine besylate],103
12,O.O=P(O)(O)C(O)(Cn1ccnc1)P(=O)(O)O,99.2
13,Nc1ccc(-c2cccc3c(=O)cc(N4CCOCC4)oc23)cc1,78.1
14,COC(=O)C(=C1OC(=O)C(c2ccccc2)=C1O)c1ccccc1 [Vulpinic acid],98.5
15,"O=C(O)[C@H]1C[C@H](C(=O)O)N1 (relative stereo) [trans-Azetidine-2,4-dicarboxylic acid]",95.1
16,CS(=O)(=O)O.Cc1ccc(N(CC2=NCCN2)c2cccc(O)c2)cc1 [Phentolamine mesylate],99
17,CC[n+]1c(C=CN(C)c2ccccc2)n(-c2ccccc2)c2ccc(-c3nc4ccccc4s3)cc21.[I-] [Akt Inhibitor IV],38.7
